# High-throughput results as filed in PubChem.
# NS1 inh – blocks influenza NS1 protein function; Potency, µM (top dose mostly 46.1 µM), for inactives: at the highest dose activity, positive = more growth; 0.4% of 270,000 active; AID 2326; also: actives are rising curves; nearly all actives have a fitted effect of over 50% in size
#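 S. cerevisiae expressing influenza A NS1, grown in glucose, washed, then diluted 1:100 into pH 6.0 -URA galactose medium with 23 nl compound. Growth recovery read as OD600; NS1-free strain serves as control.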
# SARS PLP yeast – inhibitors of SARS-CoV papain-like protease in yeast | Potency, µM (titrated, usually from 32.9 µM), inactives show at the top dose activity, positive = growth rescue, hits mostly activators | S. cerevisiae expressing SARS-CoV PLpro, growth rescue | 0.19% of 330,000 active | AID 485353; also: 0% is about no effect; nearly all actives have a fitted effect of over 55% in size
# Pf growth 48h – P. falciparum growth inhibition at 48 hours (one generation) | P. falciparum luciferase growth in erythrocytes, 48 h | Potency, µM (series often up to 28.7 µM), for the others: at the highest dose activity change, negative = inhibition, hits mostly inhibitors | 5.9% of 310,000 active; active = well fitted inhibition curve with a large enough effect; inconclusive = small, poorly fitted or top-dose-only effect, or another doubt; inactive = no such curve, though single readings can be large or run the other way; also: % is scaled to controls: 0 for no effect and ±100 for the full control effect
#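 Growth was read as firefly luciferase luminescence after a 48 h, 37 C, 5% CO2 exposure of compounds to reporter-bearing P. falciparum cultures (0.1% parasitemia, 2% hematocrit final) in Albumax-supplemented RPMI 1640.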
# Pf growth 96h – P. falciparum growth inhibition at 96 hours. AID 504834. P. falciparum luciferase reporter growth, 96 h. 6.9% of 320,000 active. Potency, µM (highest dose often 28.7 µM), for the others: at the top dose activity change, negative = inhibition, usual class: inhibitors; active = well fitted inhibition curve with a large enough effect; inconclusive = small, poorly fitted or top-dose-only effect, or another doubt; inactive = no such curve, though single readings can be large or run the other way; also: % is scaled to controls: 0 for no effect and ±100 for the full control effect
#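 P. falciparum expressing integrated firefly luciferase grown in erythrocytes (2% hematocrit, 0.05% parasitemia final) with compounds for 96 hours at 37 C, 5% CO2. Growth inhibition read as loss of luminescence after adding luciferase detection reagent.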
# The depositor's hits bear a star; ? = inconclusive; . = no result given; [ ] = dose if it differs, or a comment. Rows were chosen to be rich in hits. Some 10% of all compounds tested hit in one or more screens of this group. Unless noted, calls follow the shape of the full dose curve. Potency is read from the fitted curve at half-maximal effect.
SMILES,NS1 inh,SARS PLP yeast,Pf growth 48h,Pf growth 96h
C=CCOc1ccc(C(=O)Nc2ccccc2C(=O)NCc2cccnc2)cc1,4%,-7%,12µM*,12%
O=C(CCC(=O)Nc1ccccc1)N/N=C/c1cccnc1,9%,0%,7%,5.2µM*
O=C(CCOc1ccccc1)Nc1ccc(Cl)c(S(=O)(=O)N2CCOCC2)c1,.,-8%,?,?
COc1ccccc1CN1C[C@@H]2C[C@@H](c3[nH]c4ccc(C)cc4c3C)N3CCC[C@@]23C1=O,1%,0%,7.4µM*,-14%
Cc1ccc(CN2CCN(Cc3ccncc3)CC2CCO)o1 (stereo not drawn),2%,0%,10%,?
O=C(Nc1ccc(F)cc1F)NC1CCN(S(=O)(=O)c2ccc(F)cc2)CC1,.,-1%,-5%,-5%
CCCCn1c2c(c(=N)c3c1CCC3)CCC2,-5%,?,0.15µM*,0.033µM*
Cc1cc(C)n(-c2nc3ccccc3[nH]c2=O)n1,7%,-15%,-4%,-7%
CC(C)(C)OC(=O)NCCCCCNC(=O)c1[nH]cnc1C(=O)NC1CCN(C(=O)OC(C)(C)C)CC1,.,-2%,9.3µM*,2.1µM*
COc1ccccc1OCC(=O)Nc1cc(C)ccc1NC(=O)c1ccco1,-7%,-2%,?,10µM*
Cc1cc(S(=O)(=O)NCc2ccccc2)ccc1OCC(=O)NCc1ccccn1,0%,-1%,-6%,9.3µM*
Oc1cccc(/C=N/Nc2nn3cnnc3c3ccccc23)c1,-3%,-3%,12%,4%
Cc1ccc(CNC(=O)CN(c2ccc(C(C)C)cc2)S(=O)(=O)c2c(C)noc2C)cc1,13%,0%,-8%,10µM*
CCc1ccc(CN(C)C(=O)CCc2nc3ccccc3n(-c3ccc(OC)cc3)c2=O)cc1,.,-8%,?,13µM*
COC1C=CO[C@@]2(C)Oc3c(C)c(O)c4c(O)c(c(C=NN5CCN(C)CC5)c(O)c4c3C2=O)NC(=O)/C(C)=C\C=CC(C)C(O)[C@@H](C)C(O)C(C)[C@H](OC(C)=O)C1C (stereo partly drawn),.,.,0.95µM*,0.6µM*
CC(C)N(C(=O)COC(=O)c1cncc(Br)c1)C(C)C,.,-10%,5%,26%
O=C(NC1CC2CCCC(C1)N2C(=O)Nc1ccccc1Cl)C1CC1 (stereo not drawn),27%,9%,-6%,20%
COc1ccc(NC(=O)CSc2nnc(Cn3cnc4ccccc43)n2C)cc1,5%,-5%,-14%,2.3µM*
CC(C)CC1c2[nH]c3ccccc3c2CCN1C(=O)C1CCOCC1 (stereo not drawn),-5%,-1%,4.7µM*,4%
CC1CCN(C(=O)c2ccccc2SCC(=O)NCC2CCCCC2)CC1,.,0%,?,?
CCNC(=O)/C(C#N)=C/c1c(N2CCN(c3cccc(Cl)c3)CC2)nc2c(C)cccn2c1=O,-2%,0%,12µM*,?
CCCCNc1c(N)n(CCC)c(=O)[nH]c1=O,.,-4%,14%,-11%
COc1ccc(CCNC(=O)[C@@H](NC(=O)N2CC(=O)Nc3ccccc32)C(C)C)cc1OC,-8%,-1%,-20%,12µM*
Cc1ccc(CN2CC(C(=O)NCCCSc3ccccc3)CC2=O)cc1 (stereo not drawn),-19%,1%,14%,1%
CC(=O)N1CCOc2cc(S(=O)(=O)NC(C)c3ccccc3)c(Cl)cc21 (stereo not drawn),18%,-3%,-64%,-16%
SMILES,NS1 inh,SARS PLP yeast,Pf growth 48h,Pf growth 96h
COc1ccc(N2CCN(CCNC(=O)Nc3ccc(C)c(Cl)c3)CC2)cc1,-5%,-2%,5%[0.00184 µM],?
c1cncc(-c2nc3cc4ccccc4cc3[nH]2)c1,-75%,-17%,205%,204%
O=C1c2[nH]nc(-c3ccccc3O)c2C(c2cccc(Cl)c2)N1Cc1ccco1 (stereo not drawn),.,-13%,8.3µM*,.
Cc1ccc(O)c(C(=O)c2cnc3c(c2)COc2ccc(C)cc2-3)c1,2%,-25%,13µM*,?
CCN(CC)CCn1c2c(c(SCC(=O)Nc3ccc4c(c3)OCCO4)nc1=O)CCC2,.,0%,?,2.1µM*
COc1ccc(-n2nc3c(c2NC(=O)C(C)Oc2ccccc2)CS(=O)(=O)C3)cc1 (stereo not drawn),16%,13%,0%,9.3µM*
Cc1cc(C)c2nc(N(CCCN(C)C)C(=O)c3ccc(S(=O)(=O)N4CCCCCC4)cc3)sc2c1,.,3%,9.3µM*,12µM*
O=C(Nc1ccccc1C(=O)N1CCCCC1)c1ccccc1C(F)(F)F,7%,-4%,?,3%
COc1ccc(-c2cccc(C(=O)NCC(=O)O)c2)cc1,-120%,-1%,.,6%
CCN1CCN(Cc2ccc(NC(=O)c3cc(NC(=O)c4cc(-c5ccc(OC)cc5)n[nH]4)cc(OC)c3)cc2C(F)(F)F)CC1,18%,1%,0.12µM*,0.093µM*
COc1ccc(C(=O)C2CCN(C(=O)Nc3ccccc3C)CC2)cc1,13%,-6%,9%,?
CCN(C(=O)c1ccncc1)c1c(N)n(Cc2ccccc2)c(=O)[nH]c1=O,.,-1%,1%,3%
CCOC(=O)[C@@H]1[C@H]2COc3cc(OC)ccc3[C@H]2N2C(=O)N(c3ccc(C(F)(F)F)cc3)C(=O)[C@]12C,.,7%,.,.
O=C(Cc1n[nH]c(=O)[nH]c1=O)N/N=C/c1ccccc1O,-1%,2%,1.5µM*,32%
O=C(NCCCNc1ccnc2cc(Cl)ccc12)c1ccccc1F,0%,0%,0.47µM*,0.41µM*
Cc1ccc(NC(=S)N/N=C/c2c(C)nn(-c3ccccc3)c2N2CCCC2)cc1,12%,1%,12µM*,?
CN1CCc2c(c3ccccc3n2C)C1,-6%,0%,46%,?
O=C(Nc1ccc(-c2cn3ccsc3n2)cc1)C1CCCC1,-17%,-11%,48%,14%
O=S(=O)(Cc1ccccc1)c1cnc2ccccc2n1,-15%,-6%,10µM*,.
COc1cccc(OC)c1C(=O)OCCCOC(=O)c1c(OC)cccc1OC,-7%,0%,-20%,?
CCOC(=O)N1CCC(N2Cc3cccc(C(=O)Nc4ccc(OC)c(OC)c4)c3C2=O)CC1,-74%,6%,.,?
COc1ccc(S(=O)(=O)N2CCCCCC2)cc1NC(=O)CN1C(=O)NC(C)(c2ccccc2)C1=O (stereo not drawn),.,2%,9.3µM*,4.1µM*
CCOc1ccc(NC(=NCc2ccc3c(c2)OCO3)SC2CC(=O)N(c3ccc(C(=O)O)cc3)C2=O)cc1 (stereo not drawn),9%,-4%,?,9.3µM*
Cc1ccn2c(Nc3ccc4c(c3)OCO4)c(-c3ccccn3)nc2c1,?,?,12µM*,?
O=C(O)CC1=C(c2ccc(F)cc2)CCC1=O,2%,4%,-9%,6.6µM*
SMILES,NS1 inh,SARS PLP yeast,Pf growth 48h,Pf growth 96h
CCC(C)(C)C1CCC(=NNc2nc3ccccc3[nH]2)CC1 (stereo not drawn),1%,8%,10µM*,10µM*
O=C(O)/C=C/c1cccc(NC(=O)c2ccc(Cl)cc2)c1,-1%,0%,0.33µM*,5%
Cc1[nH]c2ccccc2c1C1=NNC(=Nc2ccc(F)cc2)SC1,?,4%,?,8.3µM*
NNC(=O)c1cccc(O)c1,-4%,15%,33%,42%
COc1ccc(OCC(=O)NC(=S)Nc2ccc(S(=O)(=O)Nc3cc(C)on3)cc2)cc1,9%,-1%,27%,-14%
CC(=O)c1c(O)cc(O)cc1CC(=O)O,3%,0%,42%,?
O=C(OC1CCCCC1)c1ccc(NC(=O)c2ccco2)cc1,-106%,-29%,?,2.9µM*
O=C(COC(=O)/C=C/c1ccccc1[N+](=O)[O-])Nc1ccc2[nH]c(=O)[nH]c2c1,.,-1%,.,.
